SW480 rereplic – DNA re-replication induction in SW480 cells | SW480 DNA re-replication, Hoechst DNA content imaging, 48 h | AID 624297 | 1.8% of 340,000 active | Potency, µM (top dose mostly 46.1 µM), without a hit: at the top dose re-replication activation, hits mostly activators; also: potency is read from the fitted curve at half-maximal effect; % of control where 0% means no effect; nearly all actives have a fitted effect of over 55% in size
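Readout is total intensity of Hoechst-stained nuclei, excited at 405 nm and collected at 500-530 nm. Compound treatment lasted 48 hr at 37 C in 5% CO2 before staining.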
MCF10A rerep – DNA re-replication induction in MCF 10a cells. Potency, µM (series often up to 46.1 µM), without a hit: top-dose activity, positive = re-replication, actives largely listed as activators. MCF 10A DNA re-replication, Hoechst nuclear intensity, 48 h. 2.9% of 350,000 active. AID 624296; also: potency is read from the fitted curve at half-maximal effect; % of control where 0% means no effect; nearly all actives have a fitted effect of over 50% in size
KCNH2 3.1 block – inhibitors of human KCNH2 3.1 potassium channel isoform | U2OS KCNH2 3.1, thallium flux FluxOr; active compounds read low | activity change, % (tested at about 1.8 µM) | 0.95% of 340,000 active | AID 720553;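 active = maximum activity change below -70%; inconclusive = maximum activity change from -70% to -50%; inactive = maximum activity change above -50%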;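 also: thallium influx rate constant from kinetic fluorescence after stimulation buffer; % is scaled to controls: 0 for no effect and ±100 for the full control effect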
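Virally transduced U2OS (3.1 isoform, 4 h infection in dark at RT) → overnight 37 C → FluxOr + Red40 in HBSS/HEPES, 45 min → stimulation buffer, 2 min kinetic read → rate constant vs DMSO controls.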
hERG WT inh – KCNH2 (human, wildtype) channel inhibition; AID 720551; Q12809; 0.37% of 340,000 active; activity change, % at 1.84 µM; U2OS, BacMam KCNH2, thallium flux FluxOr; active compounds read low;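 active = maximum activity change below -70%; inconclusive = maximum activity change between -70% and -50%; inactive = maximum activity change above -50%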; also: % is scaled to controls: 0 for no effect and ±100 for the full control effect
Target sequence (Q12809 whole entry, looked up): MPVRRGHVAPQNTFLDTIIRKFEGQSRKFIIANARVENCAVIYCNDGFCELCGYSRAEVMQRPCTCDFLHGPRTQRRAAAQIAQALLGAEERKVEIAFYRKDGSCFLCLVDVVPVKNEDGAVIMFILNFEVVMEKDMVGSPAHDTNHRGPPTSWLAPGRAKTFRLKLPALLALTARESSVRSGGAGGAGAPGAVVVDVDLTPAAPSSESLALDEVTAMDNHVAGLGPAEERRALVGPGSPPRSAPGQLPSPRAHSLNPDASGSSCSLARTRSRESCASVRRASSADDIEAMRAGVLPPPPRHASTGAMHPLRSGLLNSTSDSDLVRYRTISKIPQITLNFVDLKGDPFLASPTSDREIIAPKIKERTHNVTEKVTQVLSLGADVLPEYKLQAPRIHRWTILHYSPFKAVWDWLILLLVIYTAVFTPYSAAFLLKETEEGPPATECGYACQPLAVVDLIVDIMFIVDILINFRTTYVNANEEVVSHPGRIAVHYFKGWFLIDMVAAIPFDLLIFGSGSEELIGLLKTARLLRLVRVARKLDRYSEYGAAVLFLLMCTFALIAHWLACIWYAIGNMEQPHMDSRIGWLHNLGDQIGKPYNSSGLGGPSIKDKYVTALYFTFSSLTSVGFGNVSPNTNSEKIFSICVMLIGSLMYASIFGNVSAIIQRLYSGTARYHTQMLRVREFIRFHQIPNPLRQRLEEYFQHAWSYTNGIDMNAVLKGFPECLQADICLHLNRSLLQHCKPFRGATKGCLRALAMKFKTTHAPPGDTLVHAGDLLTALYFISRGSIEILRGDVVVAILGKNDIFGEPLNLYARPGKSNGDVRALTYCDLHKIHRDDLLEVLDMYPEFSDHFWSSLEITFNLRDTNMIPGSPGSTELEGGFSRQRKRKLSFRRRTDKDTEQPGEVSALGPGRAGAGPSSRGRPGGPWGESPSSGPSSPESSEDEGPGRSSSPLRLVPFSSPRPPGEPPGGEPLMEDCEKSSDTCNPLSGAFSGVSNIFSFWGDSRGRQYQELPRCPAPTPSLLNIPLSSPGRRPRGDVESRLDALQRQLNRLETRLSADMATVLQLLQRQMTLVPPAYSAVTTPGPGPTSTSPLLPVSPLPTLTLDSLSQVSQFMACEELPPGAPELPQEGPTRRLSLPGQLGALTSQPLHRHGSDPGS
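U2OS cells transduced with wild-type KCNH2 virus are loaded with FluxOr dye for 45 min, and thallium flux is measured in kinetic reads before and after stimulation buffer. Rate constants are normalized to DMSO controls.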
KB-V1 cytotox – KB-V1 MDR subline cytotoxicity; KB-V1 MDR cells viability, CellTiter-Glo, 72 h; Potency, µM (highest dose often 46.1 µM), hits mostly cytotoxic; 3.4% of 400,000 active; AID 1347076; also: potency is read from the fitted curve at half-maximal effect; % is scaled to controls: 0 for no effect and ±100 for the full control effect; nearly all actives have a fitted effect of over 60% in size
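Compound-treated KB-V1 multidrug-resistant cells, 72 h, 37 degrees C; viability by CellTiter-Glo. Fitted qHTS curves give the values.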
KB-3-1 tox – kills parental KB-3-1 adenocarcinoma cells | KB-3-1 viability, CellTiter-Glo ATP luminescence, 72 h | AID 1347075 | 1.4% of 400,000 active | Potency, µM (top dose mostly 46.1 µM), actives largely listed as cytotoxic; also: potency is read from the fitted curve at half-maximal effect; % is scaled to controls: 0 for no effect and ±100 for the full control effect; nearly all actives have a fitted effect of over 60% in size
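72 h, 37 °C compound treatment of KB-3-1 parental cells; CellTiter-Glo added, 10 min, luminescence read. Data corrected against DMSO-only plates and normalized before curve fitting.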
Active calls of the source: *; i = inactive; u = inconclusive; x = no result given; [ ] = dose if it differs, or a comment. This is a sample that favours compounds with a hit; in the whole collection about 7.6% have one here. Unless noted, calls follow the shape of the dose curve; as a rule, active = well fitted curve in the direction sought with a large enough effect; inconclusive = small, poorly fitted or top-dose-only effect, or another doubt; inactive = no such curve, though single readings can be large; an effect the other way counts as inactive or inconclusive.

SMILES | SW480 rereplic | MCF10A rerep | KCNH2 3.1 block | hERG WT inh | KB-V1 cytotox | KB-3-1 tox
Cc1cc(C)cc(C(=O)N2CC(=O)Nc3ccc(Br)cc3C2c2ccccc2)c1 (stereo unspecified) | x | x | x | x | 14.6µM* | u
O=C(C[N+]12CCCc3cccc(c31)CCC2)c1ccc2ccc3cccc4ccc1c2c34 | x | x | x | x | i | u
O=C(COc1c(Cl)cccc1Cl)NN1C(=O)CSC1=S | -51.7% | -0.9% | -3.8 | x | i | i
Cc1ccccc1C(=O)N1CCN(c2ccc(NC(=O)CSc3ccc(Cl)cc3)cc2)CC1 | -4.0% | u | -37.9 | 3.2 | u | 18.4µM*
Cc1c(C(=O)NCc2ccoc2)oc2ccc3c(c12)C(=O)CC(C)(C)O3 | 4.5% | u | -7.5 | 5.4 | 18.4µM* | i
CN(C)c1ccc(C=c2c3cc([N+](=O)[O-])ccc3n3c2cc(-c2ccccc2)[n+]3C)cc1 | 6.6% | u | 6.2 | 5.3 | i | 5.17µM*
CCCCN1CCc2c(c3ccccc3n2Cc2ccccc2)C1 | u | u | -94.0* | u | i | i
Cc1cccc(N2CCN(C(=O)C3CCN(S(=O)(=O)c4ccc5c(c4)oc(=O)n5C)CC3)CC2)c1C | x | x | x | x | i | i
Cc1ccc(NC(=O)CSc2nc(NS(=O)(=O)c3ccc(C)cc3)cc(=O)[nH]2)cc1 | 0.3% | u | -7.5 | 4.4 | 4.11µM* | i
COc1ccc(C(=O)Nc2cnn(Cc3ccc(Cl)cc3)c2)cc1OC | -694.3% | 11.6µM* | -5.0 | -11.0 | i | 5.8µM*
O=S(=O)(c1ccccc1)c1nc(-c2cccc(Cl)c2)oc1NCc1ccccc1 | x | x | x | x | i | i
O=C(COC(=O)CC1SC(N2CCCC2)=NC1=O)Nc1ccc(Br)cc1 (stereo unspecified) | 2.5% | 8.7% | 3.5 | -1.7 | i | i
Cc1ccccc1CC1SC(N)=NC1=O (stereo unspecified) | 0.6% | 0.6% | -6.9 | -22.0 | i | i
CS(=O)(=O)c1ccc(C(=O)OCC(=O)Nc2cc(C(F)(F)F)ccc2Cl)cc1[N+](=O)[O-] | x | x | x | x | i | u
Cc1ccc(C)c(S(=O)(=O)N2CCN(C(=O)C(C)Sc3ccccc3)CC2)c1 (stereo unspecified) | 5.1% | -0.7% | 8.9 | -0.5 | i | i
Cc1ccc(-n2ncc3c(NCCO)ncnc32)cc1Cl | x | x | x | x | 5.8µM* | i
Cc1cc(C)nc(/N=C(\N)Nc2ccc(OCCC(C)C)cc2)n1 | 28.5% | u | -82.2* | 42.1 | u | u
CCn1c(SCC(=O)Nc2cccnc2Cl)nnc1-c1ccccc1 | 5.3% | -0.9% | 6.2 | 7.3 | 20.6µM* | i
COc1cc(C2CC(=O)c3cnc(N4CCN(CCO)CC4)nc3C2)cc(OC)c1OC (stereo unspecified) | x | x | x | x | u | i
CC(=O)Nc1cccc(NC(=O)c2cccc(S(=O)(=O)N3CCN(Cc4ccccc4)CC3)c2)c1 | -1.4% | 13.6% | -6.5 | -10.4 | i | i
Cc1ccc(/C=N/Nc2cc(C)nc(NCc3ccccc3)n2)cc1 | u | u | -79.5* | 26.4 | i | i
CCC(=O)c1ccc(OCC(O)Cn2c(C)nc3ccccc32)cc1 (stereo unspecified) | 3.1% | 5.0% | -2.4 | 0.2 | 8.2µM* | i
C=C1C=C(C(F)F)n2ncc(C(=O)Nc3cccc(CC)c3)c2N1 | x | x | x | x | u | i
O=C(OC1CCOC1=O)c1ccc(CO)cc1 (stereo unspecified) | -6.6% | -15.0% | 8.2 | -0.9 | i | i
Cc1ccc(N2CCN(C(=O)c3ccccc3)CC2)c(C)c1 | 0.3% | 2.2% | 0.0 | 4.6 | i | i
SMILES | SW480 rereplic | MCF10A rerep | KCNH2 3.1 block | hERG WT inh | KB-V1 cytotox | KB-3-1 tox
COc1ccc2nc(SCC(=O)Nc3ccc4sc(C)nc4c3)c(C#N)cc2c1 | 3.0% | u | -9.2 | -0.8 | u | i
O=C1CC(N2CCSCC2)C(=O)N1c1cccc(Cl)c1 (stereo unspecified) | u | 0.82µM* | -1.8 | -8.1 | u | i
COc1cc(CNCc2cccnc2)ccc1OCC(=O)NC(C)(C)C | -100.9% | 0.2% | -8.5 | x | i | i
CCN1CCN(c2nc3sc4c(c3c(=O)n2-c2ccc(OC)cc2)CCCCC4)CC1 | u | u | -71.4* | -0.4 | i | i
C=CCn1c2ccccc2c(=O)c2cc(C#CC3(O)CCCCC3)ccc21 | 9.2µM* | u | -2.9 | 1.5 | i | u
COc1cc2c(cc1OC)C1=C(C#N)CC/C(=N\S(=O)(=O)c3ccccc3)N1CC2 | -6.9% | -3.9% | -0.7 | 4.9 | u | i
O=C(CCC1CCCCC1)NNC(=O)c1cnccn1 | 2.91µM* | u | -22.3 | -5.8 | u | i
CC(=O)c1cccc(NC(=O)C2CC(c3ccc(F)cc3)=NO2)c1 (stereo unspecified) | -16.3% | -2.6% | 4.8 | 1.2 | i | i
C=C(C(=O)c1ccccc1)C(c1ccccc1)C(C)C(=O)c1ccccc1 (stereo unspecified) | u | u | -15.2 | -5.9 | u | u
O=c1c(Cl)c(Cl)cnn1Cc1nnc(-c2ccc(Cl)cc2)o1 | 3.66µM* | 5.8µM* | 8.3 | 18.6 | i | u
Fc1ccc(F)c(C2=NNC(=Nc3ccccc3F)SC2)c1 | u | 20.6µM* | -4.8 | 15.2 | u | u
O=C(NCc1ccc(C(F)(F)F)cc1)C1CC(c2ccccc2C(F)(F)F)=NO1 (stereo unspecified) | 1.4%[9.22 µM] | 0.4% | -5.8 | 15.5 | i | i
O=C(Nc1ccc(Br)cc1)C1CCN(C(=O)c2ccco2)CC1 | 2.9% | 3.4% | -2.3 | -8.1 | 20.6µM* | i
CC1(C(=O)Nc2ccc(F)c(Cl)c2)Cc2c(-c3cccc(C(N)=O)c3)ccnc2O1 (stereo unspecified) | x | x | x | x | u | i
COc1cc(-c2nc3ccc(C)cn3c2NCc2ccccc2)ccc1SC1CCCCC1 | u | 18.4µM* | u | -3.0 | u | i
CC(C)(C)c1nc(NCCN2CCOCC2)c2nnn(Cc3ccccc3Cl)c2n1 | 28.0% | u | -8.7 | 1.0 | i | u
CC(C)OCCCNc1ncnc2c1[nH]c1ccccc12 | 0.0% | -4.8% | -0.9 | 6.8 | u | 7.31µM*
Cc1noc(C)c1NC(=O)NC(c1ccccc1)c1ccccc1 | -3.0% | 9.8% | -13.4 | 0.9 | i | i
NC(=O)c1nnn(Cc2cc(Cl)c(C(=O)c3ccc(Cl)cc3)c(Cl)c2)c1N | x | x | x | x | 8.2µM* | u

Screening results as filed in PubChem.
